Experimental data as given in PubChem BioAssay (NCATS).
Records with an inconclusive call do not appear. Where a call stands in place of a potency, no number is given. Activity calls are given as the source filed them. Calls follow the shape of the dose curve; as a rule, active = well fitted cell-killing curve with a large enough effect; inconclusive = small, poorly fitted or top-dose-only effect, or effect the other way; inactive = flat fitted curve, though single readings scatter. Where a SMILES comes first, the peptide text is derived from it. [ ]: non-standard residue; d: D form. Ala(indol-2-yl) = N[C@@H](Cc1cc2ccccc2[nH]1)C(=O)O; Aib = CC(C)(N)C(=O)O

system: HeLa; experiment: Primary qHTS to identify gynecologic anti-cancer compounds using libraries of approved drugs and bioactive compounds (AID 1345084); details: Gynecologic cancer cell panel viability, ATPlite luminescence, 48 h; series mostly up to 57.5 µM; also: nearly all actives have a fitted effect of over 55% in size
In short: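 Cells, 1,000 per well, were allowed to settle for 16 h at 37 C before compound addition. Five concentrations were tested for 48 h, and viability was read by ATPlite luminescence after 15 min at room temperature.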
Potency is read from the fitted curve at half-maximal effect.

Row | SMILES | Potency | activity change, negative = cytotoxicity
1 | C=C1[C@@H](C)[C@H]2[C@H](Cc3ccccc3)NC(=O)[C@]23[C@H](OC(C)=O)/C=C/[C@](C)(O)C(=O)[C@@H](C)C/C=C/[C@H]3[C@@H]1O | inactive | –
2 | CC(=O)OC[C@]12C[C@H](OC(=O)CC(C)C)C(C)=C[C@H]1O[C@@H]1[C@H](O)C[C@@]2(C)[C@]12CO2 | 3980 nM (active) | –
3 | C[N@@+]1(CC2CC2)CC[C@]23c4c5ccc(O)c4O[C@H]2C(=O)CC[C@@]3(O)[C@H]1C5 | inactive | –
4 | COc1ccc2c3c([nH]c2c1)C(C=C(C)C)N1C(=O)C2CCCN2C(=O)C1C3 (stereo unspecified) | inactive | –
5 | CC(=O)OC[C@]12C[C@H](OC(=O)CC(C)C)C(C)=C[C@H]1O[C@@H]1[C@H](O)[C@@H](O)[C@@]2(C)[C@]12CO2 | 158 nM (active) | –
6 | CC(C)(NC(=O)[C@@H](N)Cc1ccc(O)cc1)C(=O)N[C@@H](Cc1cc2ccccc2[nH]1)C(=O)N[C@@H](Cc1ccccc1)C(=O)O (H-Y[Aib][Ala(indol-2-yl)]F-OH) | – | 14.3% [at 11.6 µM] (inactive)
7 | CC[C@H]1C2CC3[C@@H]4N(C)c5ccccc5[C@]45C[C@@H]([C@H]2[C@H]5O)N3[C@@H]1O | inactive | –
8 | CC1=C[C@H]2O[C@@H]3C[C@H]4OC(=O)/C=C/C=C/C(=O)OCC/C(C)=C/C(=O)OC[C@@]2(CC1)[C@]4(C)[C@]31CO1 | 89.1 nM (active) | –
9 | C=C(CO)C(=O)O[C@H]1CC(=C)[C@@H]2C[C@H](O)C(=C)[C@@H]2[C@H]2OC(=O)C(=C)[C@@H]21 | inactive | –
10 | O=C(OC[C@H]1O[C@@H](Oc2ccc(O)cc2CO)[C@H](O)[C@@H](O)[C@@H]1O)c1ccccc1 | inactive | –
11 | CC(=O)OC[C@]12C[C@H](O)C(C)=C[C@H]1O[C@@H]1[C@H](O)[C@@H](O)[C@@]2(C)[C@]12CO2 | 7940 nM (active) | –
12 | CC[C@H]1C[C@@H]2CC[C@@H](O2)[C@@H](C)C(=O)O[C@H](CC)C[C@H]2CC[C@H](O2)[C@H](C)C(=O)O[C@@H](C)C[C@@H]2CC[C@@H](O2)[C@@H](C)C(=O)O[C@H](CC)C[C@H]2CC[C@H](O2)[C@H](C)C(=O)O1 | 562 nM (active) | –
13 | CC(=O)OC[C@]12C[C@H](O)C(C)=C[C@H]1O[C@@H]1[C@H](O)[C@@H](OC(C)=O)[C@@]2(C)[C@]12CO2 | 178 nM (active) | –
14 | C[C@H]1O[C@@H](n2cnc3c(N)ncnc32)C[C@@H]1O | inactive | –
15 | CO[C@H]1[C@@H](O)[C@@H](C)O[C@@H](O[C@@H]2C=C3C(OC(C)=O)CC4(O)C(CC[C@]5(C)[C@@H](C6=CC(=O)OC6)CC[C@]45O)[C@@]3(C)CC2)[C@@H]1O (stereo partly specified) | 501 nM (active) | –
16 | CN(C)c1cc2c(cc1Sc1nc3c(N)nccc3n1CCNCC(C)(C)C)OCO2 | inactive | –
